Laboratory results reported in the supplement of paper PMC6609913.
Where a name gives a salt, the structure may show the parent alone. ± gives the standard deviation of the averaged measurements. Over roughly 1,300 compounds, “normalised cell viability” has its median near 1; the lowest 2% begin near 0.14. The entries come from a sample that favours the lowest values as a whole.

Tested on: V-C8 (BRCA2-deficient hamster cells)
Assay: normalised cell viability (fraction of plate median); higher = more viable cells (less toxic)
Conditions: 5 µM
Procedure, shortened: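 Cell viability was measured with a resazurin assay, normalised to the plate median (modified robust per cent of sample) and averaged over triplicate wells. Hamster V-C8 cells lacking BRCA2 and V-C8 cells with BRCA2 restored were seeded in 96-well plates. After 24 h, library drugs from 10 mM DMSO stocks were added at a final 5 μM in 100 μl medium and left for 3 days (screen 1) or 6 days (screen 2), with solvent-only wells alongside.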

| Structure (SMILES) | normalised cell viability (treatment time: 3 days) | normalised cell viability (treatment time: 6 days) |
| --- | --- | --- |
| C[C@]12Cc3c[nH]nc3C[C@@H]1CC[C@@H]1[C@@H]2CC[C@@]2(C)[C@H]1CC[C@]2(C)O [Stanozolol] | 1.07 ± 0.064 | 1.06 ± 0.036 |
| C[C@]12CCC(=O)C=C1CC[C@@H]1[C@@H]2C(=O)C[C@]2(C)C(=O)CC[C@@H]12 [Adrenosterone] | 1.19 ± 0.085 | 1.11 ± 0.017 |
| C[N+](C)(C)CCCCCCCCCC[N+](C)(C)C [Decamethonium bromide] | 1.18 ± 0.34 | 1.019 ± 0.0077 |
| CN1C[C@H](CNC(=O)OCc2ccccc2)C[C@@H]2c3cccc4c3c(cn4C)C[C@H]21 [Metergoline] | 0.1447 ± 0.00066 | 0.133 ± 0.017 |
| CC(C)(C)NCC(O)c1ccccc1Cl (stereo not given) [Tulobuterol] | 1.07 ± 0.015 | 1.05 ± 0.086 |
| NC(=O)OCCCc1ccccc1 [Phenprobamate] | 1.14 ± 0.049 | 1.08 ± 0.15 |
| C[C@H](N)[C@H](O)c1ccc(O)c(O)c1 [Levonordefrin] | 1.05 ± 0.05 | 1.02 ± 0.028 |
| C[C@]12C[C@H]3S[C@H]3C[C@@H]1CC[C@@H]1[C@@H]2CC[C@]2(C)[C@@H](O)CC[C@@H]12 [Epitiostanol] | 1.04 ± 0.012 | 1.033 ± 0.01 |
| CN1C[C@H](C(=O)N[C@]2(C)O[C@@]3(O)[C@@H]4CCCN4C(=O)[C@H](Cc4ccccc4)N3C2=O)C[C@@H]2c3cccc4[nH]cc(c34)C[C@H]21 [Dihydroergotamine tartrate] | 1.06 ± 0.024 | 1.02 ± 0.12 |
| C[N+]1([O-])[C@@H]2C[C@@H](OC(=O)[C@H](CO)c3ccccc3)C[C@H]1[C@@H]1O[C@@H]12 (stereo not given in full) [Scopolamin-N-oxide hydrobromide] | 0.997 ± 0.074 | 0.945 ± 0.092 |
| C[C@@H]1O[C@@H](O[C@@H]2C=C3CC[C@@H]4[C@H](CC[C@]5(C)[C@@H](c6ccc(=O)oc6)CC[C@]45O)[C@@]3(C)CC2)[C@H](O)[C@H](O)[C@H]1O [Proscillaridin A] | 0.945 ± 0.013 | 0.908 ± 0.11 |
| CC1OC(OC2/C=C/C=C/C=C/C=C/CC/C=C/C=C/[C@H](C)[C@@H](O)[C@@H](C)[C@H](C)OC(=O)CC(O)CC(O)CC(O)CCC(O)C(O)C[C@]3(O)CC(O)C(C(=O)O)C(C2)O3)C(O)C(N)C1O (stereo not given in full) [Nystatine] | 1.06 ± 0.055 | 0.905 ± 0.084 |
| O=C(CCCN1CCC(n2c(=O)[nH]c3ccccc32)CC1)c1ccc(F)cc1 [Benperidol] | 0.93 ± 0.029 | 0.969 ± 0.083 |
| Oc1cc(Cl)ccc1Oc1ccc(Cl)cc1Cl [Triclosan] | 0.974 ± 0.022 | 1 ± 0.02 |
| NCC(O)c1ccc(O)cc1 (racemic) [(+,-)-Octopamine hydrochloride] | 1.02 ± 0.083 | 1.1 ± 0.083 |
| C[C@]12CC[C@H]3[C@@H](CCC4=CC(=O)CC[C@@H]43)[C@@H]1CC[C@@H]2O [Nandrolone] | 0.993 ± 0.11 | 1.02 ± 0.028 |
| CCN(C(C)=O)c1cccc(-c2ccnc3c(C#N)cnn23)c1 [Zaleplon] | 1.13 ± 0.075 | 0.981 ± 0.063 |
| C[N+]1(C)[C@@H]2CC[C@H]1C[C@@H](OC(=O)C(CO)c1ccccc1)C2 (stereo not given in full) [Methylatropine nitrate] | 1.11 ± 0.021 | 1.15 ± 0.091 |
| COc1ccc(CN2CCNCC2)c(OC)c1OC [Trimetazidine dihydrochloride] | 1.05 ± 0.06 | 1.06 ± 0.023 |
| CN1CCN(C(=O)OC2c3nccnc3C(=O)N2c2ccc(Cl)cn2)CC1 (stereo not given) [Zopiclone] | 1.11 ± 0.05 | 1.04 ± 0.061 |

| Structure (SMILES) | normalised cell viability (treatment time: 3 days) | normalised cell viability (treatment time: 6 days) |
| --- | --- | --- |
| CC[C@@]1([C@@H]2O[C@@H]([C@H]3O[C@@](O)(CO)[C@H](C)C[C@@H]3C)C[C@@H]2C)CC[C@H]([C@]2(C)CC[C@]3(C[C@H](O)[C@@H](C)[C@@H]([C@@H](C)[C@@H](OC)[C@H](C)C(=O)O)O3)O2)O1 [Monensin sodium salt] | 0.156 ± 0.0082 | 0.128 ± 0.0063 |
| C=CCC1(CC(C)C)C(=O)NC(=O)NC1=O [Butalbital] | 1.1 ± 0.031 | 1.079 ± 0.0048 |
| CC[C@@]1(O)C(=O)OCc2c1cc1n(c2=O)Cc2cc3ccccc3nc2-1 [Camptothecine (S,+)] | 0.148 ± 0.0039 | 0.109 ± 0.008 |
| S=C(NC1CCCCC1)N1CCC(c2cnc[nH]2)CC1 [Thioperamide maleate] | 1 ± 0.018 | 1.02 ± 0.014 |
| C=C(C)[C@@H]1[C@H]2OC(=O)[C@@H]1[C@]1(O)C[C@H]3O[C@]34C(=O)O[C@H]2[C@]14C [Picrotoxinin] | 1.007 ± 0.0066 | 1.11 ± 0.061 |
| CCC1(C)CC(=O)NC(=O)C1 [Bemegride] | 0.925 ± 0.075 | 1.06 ± 0.055 |
| C[N+]1(C)CCCC(OC(=O)C(O)(c2ccccc2)c2ccccc2)C1 (stereo not given) [Mepenzolate bromide] | 0.974 ± 0.054 | 1.08 ± 0.059 |
| C[C@]12CC[C@@H]3c4ccc(OC(=O)N(CCCl)CCCl)cc4CC[C@H]3[C@@H]1CC[C@@H]2O [Estramustine] | 0.175 ± 0.019 | 0.213 ± 0.013 |
| COc1ccc(CCN2CCC(Nc3nc4ccccc4n3Cc3ccc(F)cc3)CC2)cc1 [Astemizole] | 0.13 ± 0.0054 | 0.099 ± 0.003 |
| COc1cc([C@@H]2c3cc4c(cc3[C@H](O)[C@H]3COC(=O)[C@H]23)OCO4)cc(OC)c1OC [Podophyllotoxin] | 0.126 ± 0.01 | 0.143 ± 0.0037 |
| CCN[C@@H](C)Cc1cccc(C(F)(F)F)c1 [Dexfenfluramine hydrochloride] | 0.908 ± 0.092 | 1.02 ± 0.074 |
| C[C@@H]1C[C@@H]([C@H](O)CC2CC(=O)NC(=O)C2)C(=O)[C@@H](C)C1 [Cycloheximide] | 0.132 ± 0.0063 | 0.142 ± 0.0068 |
| CCCCCC[C@H]1C(=O)O[C@H](C)[C@H](NC(=O)c2cccc(NC=O)c2O)C(=O)O[C@@H](C)[C@@H]1OC(=O)CC(C)C [Antimycin A] | 0.152 ± 0.0026 | 0.12 ± 0.011 |
| CCC(C)C1O[C@]2(C=C[C@@H]1C)C[C@@H]1CC(C/C=C(\C)[C@@H](OC3C[C@H](OC)[C@@H](OC4C[C@H](OC)[C@@H](O)[C@H](C)O4)[C@H](C)O3)[C@@H](C)/C=C/C=C3\COC4[C@H](O)C(C)=CC(C(=O)O1)[C@]34O)O2 (stereo not given in full) [Avermectin B1a] | 0.486 ± 0.016 | 0.475 ± 0.052 |
| C=C1[C@@H]2CC[C@H]3[C@]4(C)C[C@H](O[C@@H]5O[C@H](CO)[C@@H](OS(=O)(=O)O)[C@H](OS(=O)(=O)O)[C@H]5OC(=O)CC(C)C)C[C@@H](C(=O)O)[C@H]4CC[C@]3(C2)[C@@H]1O [Atractyloside potassium salt] | 1.05 ± 0.051 | 1.09 ± 0.079 |
| C(#CCN1CCCC1)CN1CCCC1 [Tremorine dihydrochloride] | 1.09 ± 0.065 | 1.08 ± 0.06 |
| C[CH2][Hg][S]c1ccccc1C(=O)[O-].[Na+] [Thimerosal] | 0.0995 ± 0.0026 | 0.126 ± 0.0061 |
| CO[C@]12C[C@@H](COC(=O)c3cncc(Br)c3)CN(C)[C@@H]1Cc1cn(C)c3cccc2c13 [Nicergoline] | 0.886 ± 0.074 | 0.994 ± 0.033 |
| Fc1ccc(C(OCCN2CCN(CCCc3ccccc3)CC2)c2ccc(F)cc2)cc1 | 0.159 ± 0.0052 | 0.182 ± 0.012 |
| CN[C@@H]1[C@@H](O)[C@@H](O[C@@H]2[C@@H](O)[C@H](O[C@H]3O[C@H](CN)CC[C@H]3N)[C@@H](N)C[C@H]2N)OC[C@]1(C)O.CN[C@@H]1[C@@H](O)[C@@H](O[C@@H]2[C@@H](O)[C@H](O[C@H]3O[C@H]([C@@H](C)N)CC[C@H]3N)[C@@H](N)C[C@H]2N)OC[C@]1(C)O.CN[C@@H]1[C@@H](O)[C@@H](O[C@@H]2[C@@H](O)[C@H](O[C@H]3O[C@H]([C@@H](C)NC)CC[C@H]3N)[C@@H](N)C[C@H]2N)OC[C@]1(C)O [Gentamicine sulfate] | 0.961 ± 0.029 | 0.955 ± 0.039 |
